Sampled rows, rich in hits. Any-hit rate of the full collection: about 17%.
TDP1 block – inhibitors of human tyrosyl-DNA phosphodiesterase TDP1 | Potency, µM (top dose mostly 130 µM), actives largely listed as inhibitors | recombinant TDP1, AlphaScreen DNA substrate cleavage | 350,000 compounds, 0.28% hits; further: nearly all actives have a fitted effect of over 40% in size
Target sequence (Q9NUW8 whole entry, looked up): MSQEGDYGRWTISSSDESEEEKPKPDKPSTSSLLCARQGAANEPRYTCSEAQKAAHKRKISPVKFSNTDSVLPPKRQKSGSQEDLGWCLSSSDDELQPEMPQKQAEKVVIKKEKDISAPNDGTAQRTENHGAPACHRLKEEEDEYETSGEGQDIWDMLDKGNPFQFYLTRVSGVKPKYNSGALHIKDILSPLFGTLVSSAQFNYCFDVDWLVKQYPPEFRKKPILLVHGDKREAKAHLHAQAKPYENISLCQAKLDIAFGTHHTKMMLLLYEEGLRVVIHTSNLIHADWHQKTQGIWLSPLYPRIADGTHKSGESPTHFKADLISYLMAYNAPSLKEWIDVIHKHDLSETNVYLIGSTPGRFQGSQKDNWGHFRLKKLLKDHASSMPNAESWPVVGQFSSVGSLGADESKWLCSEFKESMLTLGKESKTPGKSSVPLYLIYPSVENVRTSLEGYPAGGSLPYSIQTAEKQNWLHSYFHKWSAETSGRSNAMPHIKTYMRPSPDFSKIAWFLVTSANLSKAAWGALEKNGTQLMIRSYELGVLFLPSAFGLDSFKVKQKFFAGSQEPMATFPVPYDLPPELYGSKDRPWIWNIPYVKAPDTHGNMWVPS
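Steps: enzyme plus compound, 15 min RT; add biotin/phosphotyrosine-FITC oligonucleotide (15 nM final), react 5 min; add donor/acceptor beads (10 ug/ml final), 10 min; read AlphaScreen. Tdp1 at 1 nM final.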
DT40 TDP1 no CPT – qHTS for Inhibitors of human tyrosyl-DNA phosphodiesterase 1 (TDP1): qHTS in cells in absence of CPT | DT40 Tdp1-/- hTDP1 cells, no CPT, ATP luminescence, 48 h | Potency, µM (titrated, usually from 46.2 µM), most hits filed as inhibitors | 420,000 compounds, 15% hits; further: nearly all actives have a fitted effect of over 55% in size
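Readout: luminescence from CellTiter-Glo after 30 min in the dark at RT. Cells: DT40 Tdp1-/- with stable hTDP1, 400/well. Exposure: compounds alone, ≥48 hr, 37 °C.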
DT40 TDP1 CPT – growth inhibition of DT40 Tdp1-/-;hTDP1 cells with camptothecin (screen for TDP1 inhibitors); 420,000 compounds, 12% hits; chicken DT40 Tdp1-/-;hTDP1 cells + 20 nM CPT, ATP luminescence, 48 h; Potency, µM (highest dose often 46.2 µM), usual class: inhibitors; further: nearly all actives have a fitted effect of over 55% in size
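Chicken DT40 Tdp1-/- cells stably complemented with human TDP1 were seeded at 400 cells/well in medium containing 20 nM camptothecin, exposed to pin-transferred compounds, and grown at 37 °C for at least 48 hr. Viability was read as ATP luminescence.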
ClpP mod – qHTS Assay for Activators of ClpP. purified B. subtilis ClpP, FRET peptide cleavage, 20 min. Potency, µM (top dose mostly 57.5 µM). AID 651965, 2013. 340,000 compounds, 1.9% hits; active means well fitted falling curve with a large enough effect; inconclusive means small, poorly fitted or top-dose-only effect; inactive means no such curve, though single readings can be large or run the other way; further: the source files actives as falling curves though it sought activators and does not explain the sign; nearly all actives have a fitted effect of over 65% in size
Target sequence (P80244 whole entry, looked up): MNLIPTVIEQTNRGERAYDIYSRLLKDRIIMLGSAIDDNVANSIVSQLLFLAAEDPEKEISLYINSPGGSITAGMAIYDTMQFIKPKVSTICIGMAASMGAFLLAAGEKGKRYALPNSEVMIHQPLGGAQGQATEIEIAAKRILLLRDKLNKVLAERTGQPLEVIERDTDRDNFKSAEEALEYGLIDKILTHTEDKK
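Buffer: 100 mM Tris/HCl pH8, 100 mM KCl, 0.05% low protease BSA, 2.5% glycerol, 0.01% Tween-20. ClpP 10 microg/mL final; 20 min RT; delta FRET normalized to ADEP and DMSO controls.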
Of the large screens only hits and unclear results are named; the others gave an inactive call. Unless noted, the call rests on the fitted dose curve; in most records, active means well fitted curve in the direction sought with a large enough effect; inconclusive means small, poorly fitted or top-dose-only effect, or another doubt; inactive means no such curve, though single readings can be large; an effect the other way counts as inactive or inconclusive.

CCOCCCNC(=O)Cn1ncc2c([nH]c3ccccc32)c1=O	none
Cc1ccccc1NC(=S)NC(NC(=O)c1ccccc1C)C(Cl)(Cl)Cl (configuration not stated)	DT40 TDP1 no CPT 21µM, DT40 TDP1 CPT inconclusive
Cc1ccc(Cn2c(C)nc3ccc([N+](=O)[O-])cc3c2=O)cc1	DT40 TDP1 no CPT 21µM, DT40 TDP1 CPT 18µM (no result: TDP1 block)
O=C(c1ccco1)N1CCN(c2ncnc3scc(-c4cccs4)c23)CC1	DT40 TDP1 no CPT 13µM, DT40 TDP1 CPT 18µM
CC12CCC(C(=O)N/N=C/c3ccc(O)cc3)(OC1=O)C2(C)C (configuration not stated)	none
CCc1nnc(NC(=O)CSc2ccc(-c3ccc(F)cc3)nn2)s1	none (no result: DT40 TDP1 no CPT, DT40 TDP1 CPT, ClpP mod)
O=c1c(-c2cccs2)nc2cncnc2n1Cc1ccccc1	none (no result: TDP1 block, ClpP mod)
N#Cc1cc2c([nH]c1=S)CCCC2	none
O=C(O)c1cccc(NC(=S)NC(=O)c2ccc(-c3ccc(Cl)cc3)o2)c1	none (no result: TDP1 block, ClpP mod)
COc1ccc(NC(=O)C2CC(=O)N(c3ccccc3F)C2)cc1S(=O)(=O)N1CCCCC1 (configuration not stated)	DT40 TDP1 no CPT inconclusive (no result: TDP1 block)
CCc1nc(SCC(=O)N2CCc3ccccc32)c2oc3ccccc3c2n1	none (no result: TDP1 block)
COc1ccc(S(=O)(=O)N2c3ccccc3OCC2C)cc1 (configuration not stated)	DT40 TDP1 no CPT 0.82µM, DT40 TDP1 CPT 0.58µM (no result: ClpP mod)
O=C(c1cc(-c2cccc(O)c2)on1)N1CCCC1	none (no result: ClpP mod)
CSc1ncc(C(=O)Nc2ccccc2C(=O)c2ccccc2)c(C)n1	none
COc1ccccc1OCC(=O)NNc1c2ccccc2nc2ccccc12	DT40 TDP1 no CPT 18µM, DT40 TDP1 CPT inconclusive (no result: TDP1 block)
N#C/C(=N\Nc1ccc(Cl)cc1)C(N)=S	DT40 TDP1 no CPT 5.8µM, DT40 TDP1 CPT 5.8µM (no result: ClpP mod)
O=C(c1ccc(F)cc1)N(c1ccccn1)C1CCCCC1	DT40 TDP1 no CPT inconclusive
CCOc1cc(C(=O)NCCc2csc3nc(-c4ccccc4F)nn23)cc(OCC)c1OCC	DT40 TDP1 no CPT inconclusive, DT40 TDP1 CPT 23µM
C[C@@H]1CN([C@H](C)CO)C(=O)CCCn2nncc2CO[C@H]1CN(C)Cc1ccc(C(F)(F)F)cc1	none (no result: TDP1 block)
Cc1ccc(OCC(=O)Nc2ccc(-c3nc4ccc(C)cc4o3)cc2)cc1	DT40 TDP1 no CPT 18.4µM, DT40 TDP1 CPT 16.4µM, ClpP mod inconclusive
FC(F)(F)c1nc(N2CCCC2)ncc1-c1nnnn1-c1ccc(Cl)cc1	DT40 TDP1 no CPT 18µM, DT40 TDP1 CPT 21µM
Cc1ccc(OCC(=O)Nc2ccccc2[N+](=O)[O-])c(Br)c1	none (no result: ClpP mod)
Cc1cc2oc(=O)cc(-c3ccccc3)c2c(C)c1-c1ccc(C#N)cc1	DT40 TDP1 no CPT 16µM, DT40 TDP1 CPT 16µM
Cc1cc(C)c2nc(N(CCN(C)C)C(=O)c3ccc4ccccc4c3)sc2c1	DT40 TDP1 no CPT 13µM, DT40 TDP1 CPT 16µM
COCCn1cnc2c(c1=O)c1nc3ccccc3nc1n2/N=C/c1ccc(OC)c(OC)c1	DT40 TDP1 no CPT 16µM, DT40 TDP1 CPT 18µM (no result: ClpP mod)
Cc1sc2c(c1C)c(=O)n(-c1cccc(C(F)(F)F)c1)c(=O)n2Cc1ccccc1C#N	none
Cc1cccc2cc(CN(CCCN3CCOCC3)Cc3nnnn3C(C)(C)C)c(=O)[nH]c12	none
Cc1cc(NS(=O)(=O)c2ccc(NC(=O)COc3c(C)cc(Br)cc3C)cc2)no1	DT40 TDP1 no CPT 23.1µM, DT40 TDP1 CPT 20.6µM
CCOc1cccc(-c2cc(NCCc3ccccn3)n3nccc3n2)c1	DT40 TDP1 no CPT inconclusive, DT40 TDP1 CPT inconclusive (no result: TDP1 block)
Cc1ccc(C(=O)N/C(=C\c2ccc(-c3ccc(Br)cc3)o2)C(=O)NCCCN(C)C)cc1	DT40 TDP1 no CPT 3.26µM, DT40 TDP1 CPT 4.61µM
O=S(=O)(NCc1cccc(C(F)(F)F)c1)NCc1ccccc1F	none (no result: ClpP mod)
COc1ccccc1-c1nc(S(=O)(=O)c2ccc(Cl)cc2)c(N(C)C)o1	none
CCCCOc1cccc(C(=O)Nc2ccc(NC(=O)c3cccs3)cc2)c1	DT40 TDP1 no CPT inconclusive, DT40 TDP1 CPT 15µM (no result: ClpP mod)
CCCCC(=O)Nc1ccc(C(=O)NNC(=S)NC(=O)c2ccco2)cc1	DT40 TDP1 no CPT 23µM, DT40 TDP1 CPT 13µM
COC(=O)[C@@H]1C[C@H]2CC[C@H](O)C[C@H]2N1Cc1ccc(C(F)(F)F)cc1	DT40 TDP1 CPT inconclusive
COc1ccc(-c2c3c(=O)n(C)c(=O)n(C)c3c3c(-c4ccc(C)cc4)nc4ccccc4n23)cc1	none
Cc1ccc2nc(NC(=O)c3ccccc3F)sc2c1	DT40 TDP1 no CPT inconclusive (no result: TDP1 block)
CCn1c(SCC(=O)N2CCOCC2)nc2sc3c(c2c1=O)CCCC3	DT40 TDP1 no CPT 18µM, DT40 TDP1 CPT inconclusive
COc1ccc(C2C3=C(CC(C)(C)CC3=O)Nc3c2c(=O)n(C)c(=O)n3C)cc1OC (configuration not stated)	DT40 TDP1 no CPT inconclusive, DT40 TDP1 CPT inconclusive
CC(C)C(C)NC(=O)COC(=O)c1cc(S(=O)(=O)N(C)C)ccc1N1CCCC1 (configuration not stated)	none (no result: DT40 TDP1 no CPT, DT40 TDP1 CPT, ClpP mod)
CCOC(=O)c1cc(-c2ccc(C)cc2)n(CC(=O)Nc2cc(C)ccc2C)c1C	DT40 TDP1 no CPT 15µM, DT40 TDP1 CPT 21µM
Cc1cc2cc(CCNC(=O)CCc3ccccc3)c(=O)[nH]c2cc1C	DT40 TDP1 CPT inconclusive (no result: TDP1 block)
Cc1noc(C)c1CSCC(=O)Oc1ccc(N(C)S(=O)(=O)c2ccccc2)cc1	none
COc1ccc(C2=CC(=O)N(Nc3ccccc3)C2=O)cc1	DT40 TDP1 no CPT 21µM, DT40 TDP1 CPT 18µM (no result: ClpP mod)
COc1cc(OC)cc(-c2nnc(SCc3cccnc3)o2)c1	DT40 TDP1 CPT 25.9µM
CCOC(=O)C1CCCN(C(=O)c2ccc(NC(=O)c3nsc4ccccc34)cc2)C1 (configuration not stated)	DT40 TDP1 no CPT 16µM, DT40 TDP1 CPT inconclusive
COc1ccc(-c2c(-c3ccc4c(c3)OCO4)noc2-c2ccsc2)cn1	DT40 TDP1 no CPT 14µM, DT40 TDP1 CPT 13µM (no result: TDP1 block)
c1ncc(CC2CCNCC2)[nH]1	none (no result: ClpP mod)
CCOC(=O)c1ccc(N2CCN(c3cc(Cl)ccc3C)CC2)c(NC(=O)Nc2cccc(OC)c2)c1	DT40 TDP1 no CPT 9.2µM, DT40 TDP1 CPT 16µM
COc1ccc(NS(=O)(=O)c2cc(Br)cc3c2N(C(=O)C2CC2)CC3)cc1OC	DT40 TDP1 no CPT 2.1µM, DT40 TDP1 CPT 2.3µM
CCc1ccc(C(C(=O)NC(C)(C)CC)N(Cc2ccco2)C(=O)Cn2nnc3ccccc32)cc1 (configuration not stated)	DT40 TDP1 no CPT inconclusive, DT40 TDP1 CPT 18.4µM
Cc1ccc(-n2c(SCC(=O)N3CCCc4ccccc43)nc3c([nH]c4ccccc43)c2=O)cc1	none
Cc1nn(CC(=O)NCCCN2CCN(Cc3ccccc3)CC2)c(=O)c2cc(-c3ccccc3)nn12	DT40 TDP1 no CPT 21µM, DT40 TDP1 CPT inconclusive

Bioassay records as filed in PubChem.
